Source: PubChem (National Center for Advancing Translational Sciences (NCATS))
Shown are actives, neighbours in structure and some others; about 8% of the full set was active somewhere.
MARV entry inh: Marburg virus entry inhibition. Marburg virus pseudotype entry/binding inhibition, cell-based. Potency, µM (highest dose often 49.2 µM), actives largely listed as inhibitors. 6.5% of 18,000 active. AID 720532
LASV entry inh: inhibitors of Lassa virus binding or entry into cells; Lassa virus pseudotyped entry inhibition, cell-based qHTS; Potency, µM (titrated, usually from 49.2 µM), most hits filed as inhibitors; 4.1% of 18,000 active; AID 720533
Each line names hits and unclear results; the compound was inactive in the other large screens; ! = not confirmed by another sample. Calls come from the whole dose curve; tested in HEK293 cells.

COc1cc2c(cc1OC)C(C)NCC2 (stereo unspecified)	none
C[C@H](ON=C1[C@H]2CCn3c(=O)n(-c4ccccc4)c(=O)n3[C@@H]2[C@H](O)[C@@H]2O[C@H]12)c1cn([C@H](CO)Cc2ccccc2)nn1	none
Cc1ccsc1C(=CCCN1CCC[C@@H](C(=O)O)C1)c1sccc1C	none
COC(=O)[C@@]12Cc3ccccc3[C@H]1C[C@H](C)[C@@H](C)N2C(=O)C(F)(F)F	none
COC1=CC(=O)C(O)=C/C1=C\C=C\c1ccccc1	MARV entry inh 16µM
COC(=O)C1=C(C(=O)OC)[C@@H]2N(C)c3ccccc3[C@@]23C[C@@H](C(=O)OC)N(C(=O)NC(C)(C)C)C3=N1	none (no result: LASV entry inh)
CCC(=O)O[C@]1(c2ccccc2)CCN(C)C[C@H]1C	none
CC(C)CC(NC(=O)CN)C(=O)NC(Cc1ccccc1)C(=O)O (stereo unspecified)	none
C[C@H]1CC[C@H]2C(=O)N(Cc3cccc([N+](=O)[O-])c3)C[C@H](O)CN2[C@H]1c1cccc(Br)c1	none
CCN1C(=NCc2cc(OC)c(OC)c(OC)c2)NC(c2cccc(F)c2)C(C(=O)OC)=C1C (stereo unspecified)	none
CN1C[C@H](C(=O)N[C@]2(C)O[C@@]3(O)C4CCCN4C(=O)[C@H](Cc4ccccc4)N3C2=O)C[C@@H]2c3cccc4[nH]cc(c34)C[C@H]21 (stereo partly specified)	MARV entry inh 13µM, LASV entry inh inconclusive
CCN(CC)C(C)CN1c2ccccc2Sc2ccccc21 (stereo unspecified)	MARV entry inh 1.6µM, LASV entry inh 14µM
CC[C@H](C)[C@@H]1O[C@]2(CC[C@@H]1C)C[C@H]1C[C@H](CC=C(C)[C@@H](O[C@@H]3C[C@H](OC)[C@H](O[C@@H]4C[C@H](OC)[C@H](O)[C@H](C)O4)[C@H](C)O3)[C@@H](C)C=CC=C3CO[C@@H]4[C@@H](O)C(C)=C[C@@H](C(=O)O1)[C@]34O)O2	MARV entry inh inconclusive
CSC[C@H]1CN(c2ccccc2)C(=O)[C@H]1CC(=O)Nc1ccc(Br)cc1	none
CCN(CC)CCOC(=O)C1(c2ccc([N+](=O)[O-])cc2)CCCC1	MARV entry inh inconclusive
ON=C1CCc2cc(-c3nc(C4CCNCC4)[nH]c3-c3ccncc3)ccc21	none
O=C1CCCC=C1C(O)CCOCc1ccccc1 (stereo unspecified)	none
CN1[C@@H]2CC[C@H]1CC(OC(c1ccccc1)c1ccccc1)C2 (stereo partly specified)	MARV entry inh 13µM, LASV entry inh 14µM
O=C1c2c(O)ccc(O)c2C(=O)c2c(NCCNCCO)ccc(NCCNCCO)c21	MARV entry inh 0.1µM, LASV entry inh 0.32µM
CN1CCN(CCCN2c3ccccc3Sc3ccc(S(=O)(=O)N(C)C)cc32)CC1	MARV entry inh inconclusive
CC=C[C@@H]1Oc2ccc(OC)cc2N2C(=O)[C@H](C)[C@@H](OCOC)[C@H]12	none
CN1CCN(CCc2ccc(Cl)c(Cl)c2)CC1	MARV entry inh 18µM!, LASV entry inh inconclusive
CN1CCC[C@H]1c1cccnc1	none
CC/C(=C(/c1ccccc1)c1ccc(OCCN(C)C)cc1)c1ccccc1	MARV entry inh 3.2µM (no result: LASV entry inh)
C[C@@H]1CC[C@H]2C(=O)N(Cc3ccccc3)C[C@H](O)CN2[C@H]1c1ccc(Br)cc1	none
COC(=O)C1=C(C)N(Cc2ccccc2)C(=S)NC1c1cccc(F)c1 (stereo unspecified)	none
CC1CCC2C(C)C(=O)OC3O[C@]4(C)CCC1[C@@]32OO4 (stereo partly specified)	none
C#CCCCON=C1C[C@@H](O)[C@@H](O)[C@@H]2[C@H]3C(=O)N([C@@H](C)c4ccccc4)C(=O)[C@@H]3CC[C@H]12	MARV entry inh inconclusive
COc1cccc([C@@H]2Oc3ccc(Br)cc3C(=O)[C@@H]2O)c1	none
CC(C)C[C@H]1COc2c(Cl)cccc2S(=O)(=O)N1Cc1ccc(Cl)cc1	LASV entry inh inconclusive
N#CC(C#N)=Cc1ccc([N+](=O)[O-])c(O)c1	MARV entry inh 16µM!, LASV entry inh inconclusive
OCCOCCN1CCN(C2=Nc3ccccc3Sc3ccccc32)CC1	none
CCCCCCC(=O)O[C@H]1CC[C@H]2[C@@H]3CCc4cc(O)ccc4[C@H]3CC[C@]12C	LASV entry inh 32µM
C#C[C@@H]1C=C[C@H](Oc2ccc(OC)cc2)[C@H](CO)O1	none
O=C1[C@@H]2[C@@H](C(=O)N1CC(O)COCc1ccccc1)[C@H]1C=C[C@@H]2C1 (stereo partly specified)	none
Cc1ccc2c(c1)Cc1c(C(=O)NC3CCCCC3)nn(-c3ccc(Cl)cc3Cl)c1-2	MARV entry inh inconclusive
COc1cccc(CS(=O)(=O)c2ccccc2)c1	none
COc1cccc(CCc2ccccc2OCC(CN(C)C)OC(=O)CCC(=O)O)c1 (stereo unspecified)	MARV entry inh 11µM, LASV entry inh 22µM
COc1ccc2c(c1)[C@@]1(OCCC=C[C@@H]1C)C(=O)N2Cc1ccc(Br)cc1	none
O=C(O)COc1ccccc1/C=N/NC(=O)c1ccncc1	none
Cc1ccc2[nH]c(-c3cccc(F)c3)cc(=O)c2c1	MARV entry inh inconclusive
CCCCN1CC(COCc2ccccc2)Oc2cccc(Oc3ccccc3)c2S1(=O)=O (stereo unspecified)	LASV entry inh 4µM
CC(CC(c1ccccc1)c1ccccc1)NC(C)(C)C (stereo unspecified)	MARV entry inh 13µM, LASV entry inh inconclusive
CC#CCN1C(=O)NC(c2ccccc2)C(C(=O)OCC)=C1c1ccccc1 (stereo unspecified)	none
CCOC(=O)CN1C(=O)[C@@]2(CC(C)=CC[C@@H](COc3ccccc3)O2)c2c(Br)cccc21	none
CCN(CC)CCNC(=O)COc1ccc(OC)cc1	none
C#C[C@]1(O)CC[C@H]2[C@@H]3CCC4=CCCC[C@@H]4[C@H]3C(=C)C[C@@]21CC	none
COC(=O)N[C@H](CC(C)=O)c1cccc(F)c1	none
COc1ccc(COc2cc(-c3cccc(OC)c3)nc3ccc(NC(C)=O)cc23)cc1	none
CN1C2CCC1CC(OC(c1ccc(F)cc1)c1ccc(F)cc1)C2 (stereo unspecified)	MARV entry inh 5.6µM, LASV entry inh inconclusive
Oc1c(Cl)cc(Cl)c2cccnc12	MARV entry inh 13µM, LASV entry inh inconclusive
COC1=C[C@H](C(=O)NC2CCN(Cc3ccccc3)CC2)[C@@]2(C)Cc3ccccc3[C@@H]2CC1=O	none
